Data taken from the supplement of paper PMC8285479.
Where a name gives a salt, the structure may show the parent alone. ± gives the standard deviation of the averaged measurements. In all, about 1,900 compounds were measured (“normalised cell viability (NPI; 0 = phenylarsine oxide control, 1 = DMSO control)”: median about 1, lowest 2% from about 0.039 on). Only a selection was taken, and the lowest values are over-represented in it overall.

System: NCI-H1944
Test: normalised cell viability (NPI; 0 = phenylarsine oxide control, 1 = DMSO control) (fraction of DMSO control); NCI-H1944 is a non-small cell lung cancer line; higher = more viable cells (less compound toxicity)
Conditions: 6 days
[1] = glucocorticoid arm: hydrocortisone 2.75 uM co-treatment, compound 1 µM
[2] = glucocorticoid arm: hydrocortisone 2.75 uM co-treatment, compound 5 µM
[3] = glucocorticoid arm: hydrocortisone 2.75 uM pre-treated 2 days and continued, compound 1 µM
[4] = glucocorticoid arm: hydrocortisone 2.75 uM pre-treated 2 days and continued, compound 5 µM
[5] = glucocorticoid arm: vehicle, compound 1 µM
[6] = glucocorticoid arm: vehicle, compound 5 µM
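Further: CTB read-out in 384-well plates, triplicate wells, NPI normalised per plate against 1 µM phenylarsine oxide (0) and 0.1% DMSO (1) controls.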

## O=C1c2c(O)cc(O)cc2O[C@H](c2ccc(O)c(O)c2)[C@H]1O (racemic) [(±)-Taxifolin]
[1]
  normalised cell viability: 1.01 ± 0.013
[2]
  normalised cell viability: 0.995 ± 0.0078
[3]
  normalised cell viability: 1.02 ± 0.035
[4]
  normalised cell viability: 1.01 ± 0.012
[5]
  normalised cell viability: 1.017 ± 0.0058
[6]
  normalised cell viability: 1.017 ± 0.0058

## CO[C@@]12[C@H](COC(N)=O)C3=C(C(=O)C(C)=C(N)C3=O)N1C[C@@H]1N[C@@H]12 [Mitomycin; Mitomycin C]
[1]
  normalised cell viability: 1 ± 0.013
[2]
  normalised cell viability: 0.00117 ± 0.0012
[3]
  normalised cell viability: 1.017 ± 0.0058
[4]
  normalised cell viability: 0.0028 ± 0.00069
[5]
  normalised cell viability: 0.9803 ± 0.0055
[6]
  normalised cell viability: 0.000408 ± 0.00038

## O=C1c2c(O)ccc(O)c2C(=O)c2c(NCCNCCO)ccc(NCCNCCO)c21 [Mitoxantrone; Mitoxantrone dihydrochloride]
[1]
  normalised cell viability: 0.181 ± 0.0045
[2]
  normalised cell viability: 0.00493 ± 0.00072
[3]
  normalised cell viability: 0.65 ± 0.012
[4]
  normalised cell viability: 0.0166 ± 0.0015
[5]
  normalised cell viability: 0.0328 ± 0.004
[6]
  normalised cell viability: 0.00403 ± 0.00087

## O=C1c2ccccc2C(=O)c2c(NCCc3ccc(O)cc3)ccc(NCCc3ccc(O)cc3)c21
[1]
  normalised cell viability: 1.01 ± 0.012
[2]
  normalised cell viability: 1.02 ± 0.038
[3]
  normalised cell viability: 1.01 ± 0.012
[4]
  normalised cell viability: 1.012 ± 0.0075
[5]
  normalised cell viability: 1.01 ± 0.0063
[6]
  normalised cell viability: 1.022 ± 0.0098

## O=C1c2c(O)ccc(O)c2C(=O)c2c(NCCNCCO)ccc(NCCNCCO)c21 [Mitoxantrone dihydrochloride]
[1]
  normalised cell viability: 0.00888 ± 0.0019
[2]
  normalised cell viability: 0.00352 ± 0.00052
[3]
  normalised cell viability: 0.145 ± 0.013
[4]
  normalised cell viability: 0.155 ± 0.0095
[5]
  normalised cell viability: 0.00324 ± 0.00091
[6]
  normalised cell viability: 0.00617 ± 0.003

## O=C(NCc1cccc(O)c1)Nc1nc(-c2ccncc2)cs1
[1]
  normalised cell viability: 0.994 ± 0.01
[2]
  normalised cell viability: 0.978 ± 0.021
[3]
  normalised cell viability: 1.01 ± 0.014
[4]
  normalised cell viability: 0.971 ± 0.035
[5]
  normalised cell viability: 0.984 ± 0.0069
[6]
  normalised cell viability: 0.816 ± 0.054

## C=C/C(C)=C/[C@@]1(C)SC(=O)C(C)=C1O [Thiolactomycin]
[1]
  normalised cell viability: 0.992 ± 0.0056
[2]
  normalised cell viability: 0.961 ± 0.021
[3]
  normalised cell viability: 1 ± 0.026
[4]
  normalised cell viability: 0.848 ± 0.23
[5]
  normalised cell viability: 0.9883 ± 0.0015
[6]
  normalised cell viability: 0.998 ± 0.012

## C=CCN1CCc2c(cc(O)c(O)c2Cl)C(c2ccccc2)C1 (racemic) [(±)-Chloro-APB hydrobromide]
[1]
  normalised cell viability: 0.9917 ± 0.0072
[2]
  normalised cell viability: 1.02 ± 0.01
[3]
  normalised cell viability: 0.989 ± 0.0061
[4]
  normalised cell viability: 1 ± 0.011
[5]
  normalised cell viability: 0.9943 ± 0.0021
[6]
  normalised cell viability: 0.99467 ± 0.00058

## N#C/C(=C\c1ccc(-c2cc(Cl)ccc2Cl)o1)C(=O)Nc1cccc2ncccc12
[1]
  normalised cell viability: 0.971 ± 0.01
[2]
  normalised cell viability: 0.978 ± 0.035
[3]
  normalised cell viability: 0.984 ± 0.018
[4]
  normalised cell viability: 0.991 ± 0.014
[5]
  normalised cell viability: 0.9887 ± 0.0078
[6]
  normalised cell viability: 0.989 ± 0.012

## O=C(/C=C/c1cccc(S(=O)(=O)Nc2ccccc2)c1)NO [Belinostat (PXD101)]
[1]
  normalised cell viability: 0.9767 ± 0.0051
[2]
  normalised cell viability: 0.0174 ± 0.0036
[3]
  normalised cell viability: 1.02
[4]
  normalised cell viability: 0.114 ± 0.0036
[5]
  normalised cell viability: 0.575 ± 0.067
[6]
  normalised cell viability: 0.00153 ± 0.00067

## COc1cccc(NC(=O)/C=C/c2ccc(Cl)cc2)c1
[1]
  normalised cell viability: 0.953 ± 0.015
[2]
  normalised cell viability: 0.884 ± 0.026
[3]
  normalised cell viability: 0.992 ± 0.029
[4]
  normalised cell viability: 0.941 ± 0.023
[5]
  normalised cell viability: 0.9757 ± 0.0093
[6]
  normalised cell viability: 0.9683 ± 0.0067

## O=C(/C=C/C#Cc1cccc(NS(=O)(=O)c2ccccc2)c1)NO [Oxamflatin]
[1]
  normalised cell viability: 0.974 ± 0.015
[2]
  normalised cell viability: 0.599 ± 0.44
[3]
  normalised cell viability: 0.992 ± 0.019
[4]
  normalised cell viability: 0.901 ± 0.11
[5]
  normalised cell viability: 0.843 ± 0.17
[6]
  normalised cell viability: 0.509 ± 0.54

## N[C@H](C(=O)O)[C@H]1C[C@@H]1C(=O)O [(2S,1'S,2'S)-2-(carboxycyclopropyl)glycine]
[1]
  normalised cell viability: 0.99 ± 0.0046
[2]
  normalised cell viability: 0.979 ± 0.019
[3]
  normalised cell viability: 0.994 ± 0.0095
[4]
  normalised cell viability: 0.978 ± 0.015
[5]
  normalised cell viability: 0.9847 ± 0.0055
[6]
  normalised cell viability: 0.9883 ± 0.0097

## COC(=O)[C@]12CCC(C)(C)C[C@H]1[C@H]1C(=O)C=C3[C@@]4(C)C=C(C#N)C(=O)C(C)(C)[C@@H]4CC[C@@]3(C)[C@]1(C)CC2 [Bardoxolone Methyl]
[1]
  normalised cell viability: 0.00114 ± 0.00058
[2]
  normalised cell viability: 1.08 ± 0.01
[3]
  normalised cell viability: 0.00366 ± 0.0014
[4]
  normalised cell viability: 1.1 ± 0.015
[5]
  normalised cell viability: 0.00138 ± 0.00077
[6]
  normalised cell viability: 0.858 ± 0.022

## N.N.N.N.N.N.N.N.N.N.N.N.N.N.O.O.[Cl-].[Cl-].[Cl-].[Cl-].[Cl-].[Cl-].[Ru+4].[Ru+5].[Ru+5] [Ruthenium red]
[1]
  normalised cell viability: 0.991 ± 0.01
[2]
  normalised cell viability: 0.974 ± 0.021
[3]
  normalised cell viability: 1.01 ± 0.027
[4]
  normalised cell viability: 0.987 ± 0.023
[5]
  normalised cell viability: 0.995 ± 0.0052
[6]
  normalised cell viability: 0.973 ± 0.0087

## CC(C)(C)NCC(O)COc1cccc2[nH]c(=O)[nH]c12 (racemic)
[1]
  normalised cell viability: 0.9973 ± 0.0023
[2]
  normalised cell viability: 0.974 ± 0.014
[3]
  normalised cell viability: 0.992 ± 0.015
[4]
  normalised cell viability: 0.988 ± 0.0076
[5]
  normalised cell viability: 0.9853 ± 0.0067
[6]
  normalised cell viability: 0.985 ± 0.0053

## CC1c2cccc(O)c2C(O)=C2C(=O)C3(O)C(O)=C(C(N)=O)C(=O)C(N(C)C)C3C(O)C21 (stereo not given) [Doxycycline hydrochloride]
[1]
  normalised cell viability: 1
[2]
  normalised cell viability: 0.9303 ± 0.0093
[3]
  normalised cell viability: 0.99 ± 0.014
[4]
  normalised cell viability: 0.945 ± 0.018
[5]
  normalised cell viability: 0.9897 ± 0.0067
[6]
  normalised cell viability: 0.9743 ± 0.006

## COC(=O)C(C)(N)Cc1ccc(O)cc1 (racemic) [alpha-Methyl-DL-tyrosine methyl ester hydrochloride]
[1]
  normalised cell viability: 1.004 ± 0.01
[2]
  normalised cell viability: 1.01 ± 0.034
[3]
  normalised cell viability: 1.01 ± 0.023
[4]
  normalised cell viability: 0.999 ± 0.011
[5]
  normalised cell viability: 0.9943 ± 0.0057
[6]
  normalised cell viability: 1.004 ± 0.0098

## Cc1cc(C(=O)NOCCO)c(Nc2ccc(I)cc2F)n(C)c1=O
[1]
  normalised cell viability: 0.614 ± 0.018
[2]
  normalised cell viability: 0.565 ± 0.035
[3]
  normalised cell viability: 0.66 ± 0.011
[4]
  normalised cell viability: 0.672 ± 0.037
[5]
  normalised cell viability: 0.286 ± 0.014
[6]
  normalised cell viability: 0.279 ± 0.013

## Cn1c(=O)c(F)c(Nc2ccc(I)cc2F)c2c(=O)n(C[C@@H](O)CO)cnc21
[1]
  normalised cell viability: 0.641 ± 0.035
[2]
  normalised cell viability: 0.629 ± 0.043
[3]
  normalised cell viability: 0.772 ± 0.028
[4]
  normalised cell viability: 0.757 ± 0.042
[5]
  normalised cell viability: 0.329 ± 0.013
[6]
  normalised cell viability: 0.226 ± 0.025

## CCCNC[C@H](O)COc1ccccc1C(=O)CCc1ccccc1 [(S)-(-)-propafenone hydrochloride]
[1]
  normalised cell viability: 0.99967 ± 0.00058
[2]
  normalised cell viability: 0.9747 ± 0.0047
[3]
  normalised cell viability: 1.02 ± 0.026
[4]
  normalised cell viability: 1.02 ± 0.015
[5]
  normalised cell viability: 0.9967 ± 0.0058
[6]
  normalised cell viability: 0.995 ± 0.005

## Cc1nc(C#Cc2ccnc(Cl)c2)c(C)n1-c1ccc(OC(F)(F)F)cc1
[1]
  normalised cell viability: 0.993 ± 0.021
[2]
  normalised cell viability: 0.992 ± 0.01
[3]
  normalised cell viability: 0.983 ± 0.015
[4]
  normalised cell viability: 0.9747 ± 0.004
[5]
  normalised cell viability: 1 ± 0.017
[6]
  normalised cell viability: 1 ± 0.014

## O=S(=O)(NCCNCC=Cc1ccc(Br)cc1)c1cccc2cnccc12
[1]
  normalised cell viability: 0.985 ± 0.012
[2]
  normalised cell viability: 0.985 ± 0.025
[3]
  normalised cell viability: 1.03 ± 0.01
[4]
  normalised cell viability: 1.007 ± 0.0058
[5]
  normalised cell viability: 1.002 ± 0.0072
[6]
  normalised cell viability: 0.968 ± 0.016

## Cc1ccccc1N1CCN(S(=O)(=O)C[C@]23CC[C@H](C[C@@H]2NC(=O)[C@@H](N)CCS(C)(=O)=O)C3(C)C)CC1 [L-368,899 hydrochloride]
[1]
  normalised cell viability: 0.99 ± 0.017
[2]
  normalised cell viability: 0.986 ± 0.024
[3]
  normalised cell viability: 0.998 ± 0.013
[4]
  normalised cell viability: 1.01 ± 0.023
[5]
  normalised cell viability: 0.9847 ± 0.0035
[6]
  normalised cell viability: 0.9993 ± 0.0095

## COC[C@H](NC(=O)c1cnc(C)s1)C(=O)N[C@@H](COC)C(=O)N[C@@H](Cc1ccccc1)C(=O)[C@@]1(C)CO1 [Oprozomib (ONX 0912)]
[1]
  normalised cell viability: 0.208 ± 0.051
[2]
  normalised cell viability: 0.0253 ± 0.0081
[3]
  normalised cell viability: 0.7 ± 0.017
[4]
  normalised cell viability: 0.301 ± 0.021
[5]
  normalised cell viability: 0.0106 ± 0.0015
[6]
  normalised cell viability: 0.00109 ± 0.00065
